Only a selection was taken, and hits are over-represented in it overall.
Pf apPOL block – Pf-apPOL DNA polymerase inhibition; Recombinant Pf-apPOL, molecular beacon fluorescence, 1.5 h; inhibition, % at 10 µM; 210,000 compounds, 0.25% hits; AID 1794808
mHTT-CaM PPI inh – mHTT-calmodulin interaction abrogation; P42858; AlphaScreen His-mHTT/GST-CaM binding, luminescence; inhibition, % at 15 µM; 190,000 compounds, 3.6% hits; AID 1671202
Each line names hits and unclear results; the compound was inactive in the other large screens; ! = not confirmed by another sample. Cut-off read from the data, not from the text of the source: active = inhibition above about 50%; inactive = the rest.

CCn1cc2c3c(cccc31)CN(C(=O)Cc1ccc(F)cc1)CC2	mHTT-CaM PPI inh 64
Cc1ccc(-c2nc3ncccn3c2Nc2c(C)cccc2C)o1	none
Cc1ccc(C)c(S(=O)(=O)Nc2ccc3oc(=O)sc3c2)c1	Pf apPOL block 73
Cc1nc(C)n(CC(O)COc2ccc(-c3ccccc3)cc2)n1 (stereo not drawn)	none
O=C(Nc1ccc2cn[nH]c2c1)c1ccc([N+](=O)[O-])o1	none
COc1ccc(CC(=O)N2CCN(c3cccc(Cl)c3)CC2)cc1OC	mHTT-CaM PPI inh 55
CCCCC[C@H]1CN(CCCC)C(=O)[C@@H]1CC(=O)NCc1ccccc1	none
C=CCN1C(=O)C(O)(CC(=O)c2ccc([N+](=O)[O-])cc2)c2ccccc21 (stereo not drawn)	none
CCOc1ccc(N2CC(NC(=O)N3CCN(C(=O)c4ccco4)CC3)CC2=O)cc1 (stereo not drawn)	none
O[C@@H]1C[C@H](c2ccc(Cl)cc2)N(CC2CCCCC2)C[C@H]1n1cc(C2CC2)nn1	none
O=C1C([N+](=O)[O-])=C(O)c2cccc3cccc1c23	Pf apPOL block 70 (no result: mHTT-CaM PPI inh)
OCC[n+]1c(-c2ccc(Br)cc2)csc1Nc1ccccc1	mHTT-CaM PPI inh 88
CC1C=C[C@@H]2[C@H](C1)C(=O)N(Cc1ccccc1)[C@H]2c1ccccc1Br (stereo partly drawn)	none
Cc1nn(CC(O)COC(c2ccccc2)c2ccccc2)c(C)c1Br (stereo not drawn)	mHTT-CaM PPI inh 99
CCc1cc2c3c(c1)C(C)=CC(C)(C)N3C(=O)C2=O	mHTT-CaM PPI inh 72.0
Brc1ccc2[nH]c3c(c2c1)CCCC3NCc1ccccc1 (stereo not drawn)	mHTT-CaM PPI inh 100
O=C(CSc1nccn1-c1ccccc1)Nc1cc(C(F)(F)F)ccc1Cl	none
Cc1cc(NC(=O)CSc2nc3n[nH]c(C)c3c(=N)n2-c2ccc(Cl)c(C)c2)no1	none
CCOc1ccc(-n2c(SCC(=O)Nc3cccc(C)c3C)nc3c(c2=O)SCC3)cc1	none
CCN(CC)S(=O)(=O)c1ccc(NC(=O)Cc2ccccc2)cc1	none
CCOc1ccc(NS(=O)(=O)c2ccc3[nH]c4c(c3c2)CCCCC4)cc1	mHTT-CaM PPI inh 94
COc1ccc(C=C2Oc3c(ccc(O)c3CN3CCCCCC3)C2=O)c(OC)c1	none
CC1=NOC(=O)/C1=C/c1ccccc1OCc1cccc(Cl)c1	mHTT-CaM PPI inh 55.0
O=C(c1ccc(F)cc1)N1CCC(n2c(-c3ccoc3)nc3cccnc32)C1 (stereo not drawn)	none
Cc1[nH]c(=O)[nH]c(=O)c1S(=O)(=O)N1CCCC(C(=O)Nc2ccc(Cl)cc2)C1 (stereo not drawn)	none
N#Cc1c(N)nc(SCC(=O)c2ccc([N+](=O)[O-])cc2)c(C#N)c1-c1ccccc1	none
Cc1ccccc1C1C(C#N)=C(N)OC2=C1C(=O)CC(C)(C)C2 (stereo not drawn)	none
CCOc1ccc(-n2ccn3cc(-c4cccs4)nc3c2=O)cc1	none
O=C(Nc1ccc2c(c1)CN(C(=O)c1cccs1)CC2)c1ccno1	none
O=C(CSc1nc(-c2ccccc2)c(-c2ccccc2)o1)N1CCOCC1	mHTT-CaM PPI inh 56!
Cc1cc(C)c(-c2ccc(=O)n(CC(=O)NCc3ccc(F)cc3)n2)cc1C	none
Cc1cc(=O)oc(C)c1C(=O)NCc1cccs1	none
N#CC1=C(N)Oc2n[nH]c(-c3ccc(Br)cc3)c2C1c1cn[nH]c1-c1ccc(F)cc1 (stereo not drawn)	mHTT-CaM PPI inh 59.0
O=C(c1ccccc1)c1c(-c2ccccc2)csc1Nc1ccccc1	none (no result: mHTT-CaM PPI inh)
CCCN1C(=O)Cc2cc(C(=O)N3CCN(c4ccc(C)cc4)CC3)ccc21	none
O=C(CN1CCCC1)N1N=C(c2cccc(F)c2)CC1c1ccc2c(c1)OCO2 (stereo not drawn)	mHTT-CaM PPI inh 97.6
COc1cc(CNC(=O)c2ccc(C(=O)c3ccccc3)cc2)cc(OC)c1OC	none
FC(F)(F)c1nc2ccccc2n1Cc1cc(Cl)cc2c1OCOC2	none (no result: Pf apPOL block)
COc1cc(O)c(C(CCN2CCN(c3ccccc3)CC2)c2ccc3c(c2)OCO3)c(OC)c1 (stereo not drawn)	mHTT-CaM PPI inh 82
Cc1ccccc1CC(=O)Nc1nnc(C2CC(=O)N(c3ccccc3)C2)o1 (stereo not drawn)	mHTT-CaM PPI inh 50.0
COc1ccc(-n2nc(C(=O)NCC(=O)Nc3cccc(C)n3)c3ccccc3c2=O)cc1Cl	none
COc1cc(CNC23CC4CC(CC(C4)C2)C3)cc(OC)c1OC	none
Fc1cc2n[nH]nc2cc1Cl	none (no result: mHTT-CaM PPI inh)
O=C(CSc1n[nH]c(-c2ccncc2)n1)c1ccc(F)cc1	none
Cc1cccc(Nc2nc(-c3ccc(C)c(C)c3)cs2)c1	mHTT-CaM PPI inh 55
c1ccc2c(c1)-c1ccccc1C21SCCCS1	none (no result: Pf apPOL block)
CCCNc1nc(C)nc2c1c(C)nn2-c1ccc(C)cc1	none
COc1ccc(Cl)cc1NC(=O)CSc1nc(=O)n(CCCO)c2c1CCCC2	mHTT-CaM PPI inh 57
O=c1cc(O)n(-c2ccccc2)[nH]1	Pf apPOL block 53.3
Cc1ccc(CNC(=O)c2ccc(-c3cncnc3)nc2)o1	none
O=[N+]([O-])c1ccc(-c2nc(NCc3ccco3)c3ccccc3n2)cc1	none
COc1ccc(Cl)cc1NC(=O)CN1CCc2ccccc2C1C(=O)N1CCCCC1 (stereo not drawn)	mHTT-CaM PPI inh 64.2
O=C(Nc1ccc2c(c1)OCCO2)c1cc(S(=O)(=O)N2CCCCCC2)ccc1Cl	none
